Experimental findings from paper PMC5540273 (PLoS ONE, 2017) are described below.

Conditions in all cases: concentration: 1 μM, replicates: in singlicate; n = 1
For assay [1], the system named is DAPK2.
The test system of assay [2] is DAPK3.
In assay [3] the test system is T1, DCAMKL1.
T1 construct: gene DCLK1

Assay [4] concerns T2, DCAMKL2.
T2 construct: gene DCLK2

Assay [5] has as its system T3, DCAMKL3.
T3 construct: gene DCLK3

The test system of assay [6] is DDR1.
The test system of assay [7] is DDR2.
Assay [8] deals with T4, DLK.
T4 construct: gene MAP3K12

Assay [9] concerns T5, DMPK2.
T5 construct: gene CDC42BPG

The test system of assay [10] is DMPK.
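Also: KINOMEscan kinase panel screen.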

In the case of `Cl.c1ccc(-c2n[nH]cc2-c2ccnc(-c3ccc(CN4CCOCC4)cc3)c2)nc1` [GW776245], the “%Inh” value in [1] is given as 12%; in assay [2], 4%; in [3] it was 38%; in assay [4] it was 16%; in [5], 12%; in assay [6], 0%. Moreover, the “%Inh” value is listed as 34% in assay [7], 0% in assay [8], 9% in assay [9] and 0% in assay [10].

With `Cc1cc(-c2ccc3c(c2)CC[C@@H](N[C@@H](C)c2ccccc2)C3)cnc1N.Cl` [GW412617], the “%Inh” value in assay [1] worked out at 0%; in assay [2] it was 0%; in assay [3] it was 0%; in assay [4], 0%; in assay [5] it was 0%; in [6] it was 14%. In addition, the “%Inh” value in assay [7] stood at 25%; in assay [8], 87%; in assay [9], 4%; in assay [10], 6%.

Turning to `Cl.O=C(Nc1cccc(-c2nn3ncccc3c2-c2ccnc(Nc3cccnc3)n2)c1)c1c(F)cccc1F` [GSK312879], the “%Inh” value turned out to be 27% in assay [1]; 6% in assay [2]; 12% in assay [3]; 0% in assay [4]; 0% in assay [5]; 94.4% in assay [6]. Moreover, the “%Inh” value in assay [7] is recorded as 4%; in assay [8], 14%; in assay [9] it was 13%; in assay [10], 15%.

As for `Cl.NC(=O)c1cccc(Nc2nccc(Nc3ccc(Oc4cccc(Cl)c4)c(Cl)c3)n2)c1` [GW659008], the “%Inh” value in assay [1] was found to be 0%; in [2] it was 22%; in [3], 0%; in assay [4], 13%; in [5] it was 0%; in assay [6] it was 1%. The “%Inh” value in assay [7] worked out at 0%; in assay [8] it was 24%; in [9], 55%; in assay [10], 0%.

Regarding `COC(=O)c1c(-c2ccccc2)c2cc(C(=O)O)ccc2c(=O)n1Cc1ccccc1`, the “%Inh” value is listed as 0% in [1]; 0% in assay [2]; 5% in assay [3]; 4% in [4]; 26% in assay [5]; 92.6% in [6]. Moreover, the “%Inh” value is recorded as 63% in assay [7], 0% in [8], 0% in [9] and 12% in assay [10].

For `CCn1c(-c2ccccn2)nc2cnccc21` [SB-736398], the “%Inh” value in assay [1] is recorded as 0%; in [2] it was 13%; in assay [3] it was 5%; in assay [4], 0%; in [5] it was 0%; in assay [6], 0%. Besides, the “%Inh” value came to 39% in assay [7], 53% in assay [8], 0% in assay [9] and 0% in assay [10].

As for `CC1=C(C(=O)Nc2cc3cn[nH]c3cc2F)C(c2ccc(C(F)(F)F)cc2)CC(=O)N1` (stereo not drawn) [GSK429286], the “%Inh” value in [1] was found to be 0%; in assay [2] it was 24%; in assay [3], 4%; in assay [4] it was 7%; in [5], 39%; in assay [6] it was 3%. In addition, the “%Inh” value in assay [7], in assay [8], in assay [9] and in assay [10] was 0% each time.

Consider `CCn1c(-c2cccnc2O)nc2cnccc21` [SB-736715], for which the “%Inh” value in assay [1] was determined as 0%; in [2], 0%; in [3], 0%; in assay [4], 3%; in assay [5], 0%; in assay [6], 0%. Also, the “%Inh” value in assay [7] worked out at 0%; in assay [8], 19%; in assay [9] it was 0%; in [10] it was 0%.

On to `COc1cc2ncn(-c3cc(OCC4CCCO4)c(C(N)=O)s3)c2cc1OC` (stereo not drawn) [GSK204607], for which the “%Inh” value in assay [1] was 0%; in assay [2] it was 2%; in [3] it was 18%; in assay [4], 0%; in assay [5], 0%; in assay [6], 0%. Besides, the “%Inh” value stood at 21% in assay [7], 33% in assay [8], 0% in assay [9] and 0% in assay [10].

Take `Cc1c(Cn2ccn3c(=O)cc(N4CCOCC4)nc23)cccc1C(F)(F)F` [GSK2289044]: the “%Inh” value in assay [1] worked out at 12%; in assay [2], 12%; in assay [3] it was 3%; in assay [4], 0%; in [5], 13%; in assay [6], 0%. Further, the “%Inh” value in assay [7] is on record as 8%; in [8] it was 0%; in assay [9] it was 0%; in assay [10] it was 64%.

Consider `COC(=O)c1c(-c2ccccc2)c2cc(OC)ccc2c(=O)n1Cc1ccccc1`, for which the “%Inh” value in assay [1] was 2%; in assay [2] it was 6%; in assay [3], 12%; in assay [4], 7%; in assay [5], 0%; in assay [6] it was 81%. The “%Inh” value in assay [7] worked out at 50%; in assay [8] it was 9%; in assay [9] it was 0%; in assay [10], 0%.

As to `C[C@@H]1CCCCN1c1cc(-c2ccc3c(N)n[nH]c3c2)nc(N)n1` [GSK2258759], the “%Inh” value came out at 0% in assay [1]; 19% in assay [2]; 2% in assay [3]; 0% in assay [4]; 0% in assay [5]; 0% in assay [6]. The “%Inh” value in assay [7] turned out to be 0%; in [8], 21%; in assay [9], 0%; in [10], 0%.

On to `Cc1cc(N2Cc3ccccc3C2)nc(Nc2ccc(S(=O)(=O)N3CCOCC3)cc2)n1.Cl` [GSK1669917], for which the “%Inh” value is listed as 5% in assay [1]; 100% in assay [2]; 21% in [3]; 0% in assay [4]; 0% in assay [5]; 0% in assay [6]. The “%Inh” value was 9% in assay [7], 2% in [8], 1% in [9] and 0% in assay [10].

For the compound `Cc1ccc(C(=O)Nc2ccc(Nc3ccnc4cc(-c5ccccn5)ccc34)cc2O)cc1.Cl` [GW440146], the “%Inh” value in [1] is recorded as 0%; in assay [2] it was 13%; in assay [3], 0%; in [4], 0%; in assay [5], 16%; in assay [6] it was 12%. Further, the “%Inh” value in assay [7] is recorded as 10%; in [8], 47%; in assay [9], 0%; in [10] it was 0%.

On to `Cl.Oc1ccc(-c2nc(-c3ccccc3)[nH]c2-c2ccncc2)cc1` [SB-428218], for which the “%Inh” value in [1] is on record as 0%; in assay [2], 31%; in [3] it was 6%; in assay [4], 15%; in assay [5], 7%; in assay [6], 9%. In addition, the “%Inh” value was 59% in assay [7], 58% in assay [8], 0% in assay [9] and 0% in [10].

With `Cc1cccc(-c2nc(Nc3ccncc3)c3ccccc3n2)n1` [GW855857], the “%Inh” value amounted to 7% in assay [1]; 17% in [2]; 14% in assay [3]; 0% in assay [4]; 21% in assay [5]; 30% in assay [6]. Also, the “%Inh” value stood at 45% in [7], 0% in assay [8], 76% in [9] and 2% in assay [10].

Consider `CC(C)(C)c1ccc(C(=O)Nc2cn3cc(Cl)ccc3n2)cc1`, for which the “%Inh” value was determined as 0% in assay [1]; 3% in assay [2]; 15% in assay [3]; 0% in assay [4]; 18% in [5]; 0% in assay [6]. The “%Inh” value in assay [7] came to 20%; in assay [8], 0%; in assay [9] it was 0%; in assay [10], 0%.

Take `Cn1cncc1-c1ccc2ncnc(Nc3ccc(OCc4ccccc4)cc3)c2c1` [GW320571]: the “%Inh” value in assay [1] was found to be 0%; in assay [2], 56%; in assay [3], 0%; in [4] it was 0%; in assay [5] it was 31%; in assay [6], 18%. Moreover, the “%Inh” value in assay [7] is on record as 4%; in assay [8], 35%; in assay [9], 0%; in [10] it was 9%.
